Bioassay records: PubChem, Broad Institute
The sample as a whole holds a higher share of hits than the screen did.
PD-1 reversal: reversal of PD-1 mediated T-cell inhibition. primary human CD4 T cells, PD-L1 beads, CellTiter-Glo 96 h. activation, % (test concentration not listed). 29,000 tested, under 10 active. AID 2316; call rule not given here;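 also: 0% = median vehicle wells and 100% = positive control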
ROS inducer: cancer cell ROS induction; U2OS ROS induction, H2DCF-DA fluorescence; ROS induction (% of piperlongumine), % at 10 µM; 46,000 tested, 2% active; in the data active = ROS induction above about 79%, passing the limit was not always enough; inconclusive = no clear call, values can overlap the other calls;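 also: 0% = DMSO vehicle median and 100% = reference compound median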
YB-1 expr inh: YB-1 expression inhibition; U2OS, qRT-PCR YB-1 vs CDIP delta delta Cp, 16 h; hits give high values; zero = DMSO, each unit about twofold; delta delta Cp (YB-1 minus CDIP) (concentration not given with the values); 30,000 tested, 0.37% active;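 active = delta delta Cp rounded down to an integer at or above 3, about 3 SD of DMSO wells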;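 also: higher means less YB-1 transcript or more CDIP transcript relative to DMSO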
NOMO-1 viab: STK33 inhibitor candidate reducing NOMO-1 cell viability; inhibition, % (concentration not given with the values); 37,000 tested, 7.5% active; NOMO-1 AML viability, CellTiter-Glo luminescence, 72 h; in the data active = inhibition above about 80%; inconclusive = no clear call, values can overlap the other calls
Active calls of the source: *.

Cc1nc(O)c(C(c2ccccc2F)C(C#N)C#N)[nH]1 (configuration not stated) was read as ROS inducer -9.
For Cc1ccc(S(=O)(=O)Nc2ccc3c(c2)C(=O)N([C@@H](C)CO)C[C@@H](C)[C@@H](CN(C)Cc2ccc(Oc4ccccc4)cc2)O3)cc1 the results were ROS inducer 10, YB-1 expr inh 0.053 and NOMO-1 viab 113*.
COCCOC(=O)N1C(=O)[C@@]2(c3ccccc31)[C@H](C(=O)N1CCN(c3ncccn3)CC1)[C@H]1C(=O)O[C@H](c3ccccc3)[C@H](c3ccccc3)N1[C@@H]2c1ccccc1OCCO was read as ROS inducer 122* and YB-1 expr inh -0.23.
`COc1ccc2c(Sc3ccc(C)cc3)c(C(=O)NCCc3ccc(OC)c(OC)c3)[nH]c2c1` gave ROS inducer 6.
For COc1cccc(-c2cc(NCc3ccc4c(c3)OCO4)nc(N)n2)c1 the results were PD-1 reversal -25, ROS inducer 22, YB-1 expr inh 0.016 and NOMO-1 viab 95*.
Screening C[C@@H]1CN([C@@H](C)CO)C(=O)c2cccc(NC(=O)Nc3ccc4c(c3)OCO4)c2O[C@@H]1CN(C)C(=O)Nc1ccc2c(c1)OCO2 returned PD-1 reversal 0, ROS inducer 0, YB-1 expr inh 0.38 and NOMO-1 viab 55.
`COc1ccc(NC(=O)Nc2cccc3c2O[C@@H](CN(C)Cc2ccc4c(c2)OCO4)[C@H](C)CN([C@@H](C)CO)C3=O)cc1` gave PD-1 reversal -5, ROS inducer 26, YB-1 expr inh -0.19 and NOMO-1 viab 115*.
For O=[N+]([O-])c1cccc(-c2nn(-c3ccccc3)cc2CNCc2ccccc2)c1 the results were PD-1 reversal -9, ROS inducer 42 and NOMO-1 viab 93*.
For C[C@H]1CN([C@@H](C)CO)C(=O)c2cccc(NC(=O)CCCCCC(=O)Nc3ccccc3N)c2O[C@H]1CN(C)S(=O)(=O)c1ccc(Cl)cc1 the results were PD-1 reversal 0, ROS inducer 18, YB-1 expr inh 0.033 and NOMO-1 viab 115*.
For C[C@@H]1CN([C@@H](C)CO)C(=O)Cc2cc(NC(=O)CCC(F)(F)F)ccc2O[C@@H]1CN(C)Cc1ccc(C(=O)Nc2ccccc2N)cc1 the results were PD-1 reversal 0, ROS inducer 12, YB-1 expr inh -0.44 and NOMO-1 viab 91*.
For NC(=O)c1c(NC(=O)COc2ccc(Cl)cc2Cl)sc2c1CCCC2 the results were NOMO-1 viab 25.
`COc1ccc([Si](C)(C)[C@H]2[C@H](CCn3cc(CCO)nn3)O[C@@]3(C(=O)N(Cc4cccc(N5CCC5=O)c4)c4ccccc43)[C@@H]2C)cc1` gave ROS inducer 109* and YB-1 expr inh 0.11.
For CCOC(=O)CC1Sc2ccccc2N=C1SCC(=O)Nc1cccc(C(F)(F)F)c1 (configuration not stated) the results were PD-1 reversal -5, ROS inducer 55, YB-1 expr inh 1.1 and NOMO-1 viab 126*.
`Cn1cnnc1-c1cccc(NC(=O)C(c2ccccc2)c2ccccc2)c1` gave ROS inducer -24.
Screening C[C@@H]1CN([C@@H](C)CO)C(=O)c2cc(NC(=O)Cc3cn(C)c4ccccc34)ccc2O[C@H]1CN(C)Cc1ccc(Cl)c(Cl)c1 returned PD-1 reversal -2, ROS inducer 35, YB-1 expr inh 0.087 and NOMO-1 viab 97*.
`COC(=O)Nc1nc2ccc(C(=O)c3ccccc3)cc2[nH]1` gave ROS inducer 21, YB-1 expr inh -0.6 and NOMO-1 viab 110*.
For C=CC1(C)C[C@H](OC(=O)C(C)CO)[C@H]2C(=C)C(=O)O[C@@H]2C1C(=C)CO (some centres not stated) the results were PD-1 reversal -8, ROS inducer 134*, YB-1 expr inh -0.11 and NOMO-1 viab 115*.
Screening COc1ccc(NC(=O)Nc2ccc3c(c2)C(=O)N([C@@H](C)CO)C[C@@H](C)[C@H](CN(C)Cc2ccc(-c4ccccc4)cc2)O3)cc1 returned PD-1 reversal -2, ROS inducer 28, YB-1 expr inh 0.73 and NOMO-1 viab 97*.
For C[C@@H]1CN([C@@H](C)CO)C(=O)Cc2cc(NC(=O)Nc3cccc4ccccc34)ccc2O[C@@H]1CN(C)Cc1ccc(C(F)(F)F)cc1 the results were PD-1 reversal -6, ROS inducer 2, YB-1 expr inh -9.1 and NOMO-1 viab 117*.
`Cc1ccc(S(=O)(=O)N(C)C[C@H]2Oc3ccc(NC(=O)Nc4ccc(F)cc4)cc3CC(=O)N([C@H](C)CO)C[C@H]2C)cc1` gave PD-1 reversal -2, ROS inducer 17, YB-1 expr inh -0.18 and NOMO-1 viab -10.
Screening CCOC(=O)N1CCC(n2c(SCC(=O)c3ccccc3)nc3ccccc3c2=O)CC1 returned ROS inducer -5.
`C[C@@H]1CN([C@H](C)CO)C(=O)c2cc(NC(=O)Nc3cccc4ccccc34)ccc2O[C@@H]1CN(C)Cc1ccc(-c2ccccc2)cc1` gave ROS inducer 5, YB-1 expr inh -0.089 and NOMO-1 viab 90*.
`CC(C)(C)NC(=S)NCc1ccccc1` gave ROS inducer -8.
Screening C[C@@H]1CN([C@@H](C)CO)C(=O)c2cccc(NC(=O)Nc3ccc(C(F)(F)F)cc3)c2O[C@H]1CN(C)S(=O)(=O)c1cccs1 returned ROS inducer 8, YB-1 expr inh 0.054 and NOMO-1 viab 88*.
COc1ccccc1C1CCN(S(=O)(=O)c2ccccc2Br)CC1 was read as PD-1 reversal 0, ROS inducer 11, YB-1 expr inh -0.11 and NOMO-1 viab -4.
`Clc1ccc2ncnc(NCc3ccc4c(c3)OCO4)c2c1` gave PD-1 reversal -2, ROS inducer 5, YB-1 expr inh 0.35 and NOMO-1 viab 83*.
Screening CC(C)(O)C1Oc2cc3occ(-c4ccc(O)cc4)c(=O)c3c(O)c2C1O (configuration not stated) returned PD-1 reversal -1, ROS inducer 4, YB-1 expr inh -0.27 and NOMO-1 viab -7.
For C[C@@H]1CN([C@H](C)CO)C(=O)Cc2cc(NC(=O)Nc3cccc4ccccc34)ccc2O[C@@H]1CN(C)Cc1ccc(Oc2ccccc2)cc1 the results were PD-1 reversal -5, ROS inducer 28, YB-1 expr inh 0.033 and NOMO-1 viab 111*.
For CCN(CC)C(=S)SSC(=S)N(CC)CC the results were PD-1 reversal -52, ROS inducer -9, YB-1 expr inh -0.048 and NOMO-1 viab 141*.
For Nc1nc(SCC(=O)c2ccc(-c3ccccc3)cc2)n[nH]1 the results were NOMO-1 viab 38.
For CCn1nc(C)c(N=Cc2ccc(N(C)C)c(Br)c2)c1C the results were ROS inducer -1.
`C[C@H](CO)N1C[C@H](C)[C@@H](CN(C)Cc2ccc(Oc3ccccc3)cc2)Oc2c(NC(=O)c3ccc(-c4nccs4)cc3)cccc2C1=O` gave PD-1 reversal -2, ROS inducer 120*, YB-1 expr inh -0.67 and NOMO-1 viab 112*.
